Test results taken from PubChem BioAssay.
Active and inactive are the calls of the source. Unless noted, no rule for the calls is given here.

Columns and labels:
[1] = tested on: XIP peptide (Xip251-270) binding; assay: small-molecule binders of XIP peptide, primary screen, biochemical, small-molecule microarray, fluorescence 635/667 nm, 0.1 µg/mL protein (AID 1182); conditions: fluorescent protein binding, 635 nm, higher = more signal, called active from +8 up or from −8 down
[2] = tested on: XIP peptide (Xip251-270); assay: small-molecule binders of XIP peptide, primary screen, biochemical, small-molecule microarray, fluorescence 635/667 nm, 0.5 µg/mL protein (AID 1183); conditions: small-molecule microarray binding, fluorescence 635 nm; higher = more signal
[3] = Plasmodium falciparum growth inhibition, primary screen, strain 3D7, DAPI fluorescence, 100 nL (AID 1184);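 also: parasites grown inside human red blood cells in medium with human serum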; conditions: P. falciparum 3D7 growth, 3 d, higher = more signal
[4] = target: Homeobox protein Hox-A13 (Mus musculus) (UniProt Q62424); assay: inhibitors of HoxA13-DNA binding, primary screen, biochemical, fluorescence polarization, labeled oligonucleotide (AID 1185); conditions: 15 min, higher = more signal, called active from +8 up or from −8 down
Sequence of Homeobox protein Hox-A13 (Mus musculus) (Q62424 whole entry, looked up): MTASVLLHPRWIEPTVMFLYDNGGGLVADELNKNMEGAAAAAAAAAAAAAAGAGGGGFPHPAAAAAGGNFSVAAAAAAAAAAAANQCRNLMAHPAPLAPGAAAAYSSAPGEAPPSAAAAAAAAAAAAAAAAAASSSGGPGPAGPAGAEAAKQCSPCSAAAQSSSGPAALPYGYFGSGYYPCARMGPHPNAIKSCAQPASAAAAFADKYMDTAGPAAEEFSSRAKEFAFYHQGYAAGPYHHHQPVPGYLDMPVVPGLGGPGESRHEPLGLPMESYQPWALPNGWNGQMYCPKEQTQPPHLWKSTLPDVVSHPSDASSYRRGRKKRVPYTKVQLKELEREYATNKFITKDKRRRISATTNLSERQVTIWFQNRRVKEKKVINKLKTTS

[5] = inhibitors of hydroxyurea-induced Chk1 phosphorylation, primary screen, imaging, HeLa, phospho-Chk1 antibody, percent positive cells (AID 1186); conditions: hydroxyurea-induced phospho-Chk1 immunofluorescence imaging, higher = more signal
[6] = inhibitors of hydroxyurea-induced Chk1 phosphorylation, primary screen, imaging, HeLa, phospho-Chk1 nuclear intensity (AID 1187); conditions: hydroxyurea-induced phospho-Chk1 immunofluorescence imaging, higher = more signal

| SMILES | composite z-score [1] | composite z-score [2] | z-score [3] | z-score [4] | z-score [5] | z-score [6] |
| --- | --- | --- | --- | --- | --- | --- |
| CCCCCCCCCCC(O)C1C=CC2C(=O)N(C)C(=O)C2N1Nc1cc(OC)c(OC)c(OC)c1 (centres undefined) | 0.275 (inactive) | -0.924 | -0.326 | -3.83 (inactive) | 0.569 (inactive) | -0.418 (inactive) |
| CO[C@H]1O[C@H](CO)[C@@H](OC(=O)c2ccc(Br)cc2)[C@@H]2OC(=O)[C@H](Cc3ccccc3)C/C=C/C[C@@H](Cc3ccccc3)C(=O)O[C@@H]12 | -0.161 (inactive) | 0.629 | -0.949 | -5.27 (inactive) | -0.708 (inactive) | -1.06 (inactive) |
| COc1cc(NN2C(C(O)c3ccccc3)C=CC3C(=O)N(C)C(=O)C32)cc(OC)c1OC (centres undefined) | 0.561 (inactive) | 0.346 | -0.312 | -3.23 (inactive) | -0.36 (inactive) | -0.516 (inactive) |
| CC(C)C(=C=CC[C@@H](O)c1cccc(OCCO)c1)C[C@@H](O)COCc1ccccc1 | -0.096 (inactive) | 0.294 | -1.18 | -4.48 (inactive) | -1.66 (inactive) | -0.631 (inactive) |
| C=CCC(OC(C)=O)[C@@H]1[C@@H](N(Cc2cccc3ccccc23)C(=O)c2cccc3ccccc23)c2cc(OCCCO)ccc2N1C(=O)c1ccc2ccccc2c1 (some centres undefined) | 0.25 (inactive) | 0.012 | -2.41 | -1.18 (inactive) | -0.534 (inactive) | -0.158 (inactive) |
| C[C@@]12COC[C@]13C=C(Br)[C@H](C2)[C@@]1(CO1)C3=O | 0.0387 (inactive) | -0.192 | 1.88 | -0.703 (inactive) | -0.0927 (inactive) | 0.12 (inactive) |
| C=CCNC(=O)[C@H]1[C@@H]2C(=O)O[C@@H](c3ccccc3)[C@@H](c3ccccc3)N2[C@@H](c2ccc(OCCO)cc2)[C@]12C(=O)Nc1ccc(C#CCNC(N)=O)cc12 | 0.952 (inactive) | 0.512 | -1.13 | -3.66 (inactive) | 0.0622 (inactive) | 0.183 (inactive) |
| C=CC[C@H](OC(=O)Nc1ccc(SC)cc1)c1ccc(OCCO)cc1 | 1.07 (inactive) | -0.141 | 0.749 | -6.15 (inactive) | 0.108 (inactive) | 1.03 (inactive) |
| COc1ccc(C(O)C2C=CC3C(=O)N(c4ccccc4)C(=O)C3N2Nc2ccc(C(C)C)cc2)c2ccccc12 (centres undefined) | 0.886 (inactive) | 0.802 | -0.247 | -0.93 (inactive) | 0.417 (inactive) | 0.0807 (inactive) |
| COCCOC(=O)N1C(=O)[C@@]2(c3ccccc31)[C@H](c1ccccc1OCCO)N1[C@H](c3ccccc3)[C@H](c3ccccc3)OC(=O)[C@H]1[C@@H]2C(N)=O | 2.37 (inactive) | 0.784 | -0.946 | -4.81 (inactive) | 0.0327 (inactive) | 0.12 (inactive) |
| C=CCNC(=O)[C@@H]1[C@H]2C(=O)O[C@H](c3ccccc3)[C@H](c3ccccc3)N2[C@H](c2ccc(O)cc2)[C@@]12C(=O)N(C(=O)OCCOC)c1ccc(C#CCCO)cc12 | 2.07 (inactive) | 0.749 | 1.05 | -3.19 (inactive) | 0.116 (inactive) | -0.365 (inactive) |
| COC(=O)c1c2oc(c1C(=O)OC)C(=O)N1CCC[C@H]1Cn1nncc1CN(Cc1ccccc1)C(=O)N[C@H](CO)CC2 | -0.0783 (inactive) | 0.59 | -0.414 | -3.78 (inactive) | 0.159 (inactive) | 0.306 (inactive) |
| COC(=O)[C@@]1(Cc2ccc(F)cc2)[C@H]2c3cc(C(=O)N(C)C)n(Cc4ccc(O)c(OC)c4)c3C[C@H]2CN1C(=O)c1ccccc1 | 0.0137 (inactive) | 0.744 | -1.76 | -6.34 (inactive) | -0.156 (inactive) | -0.131 (inactive) |
| COCCOC(=O)N1C(=O)[C@@]2(c3cc(C#CCCO)ccc31)[C@H](C(=O)N1CCCCCCC1)[C@H]1C(=O)O[C@H](c3ccccc3)[C@H](c3ccccc3)N1[C@@H]2c1ccccc1OCCO | 0.867 (inactive) | 0.6 | -2.18 | 3.5 (inactive) | 0.204 (inactive) | 0.606 (inactive) |
| NC(=O)[C@@H]1[C@H]2C(=O)O[C@H](c3ccccc3)[C@H](c3ccccc3)N2[C@H](c2ccc(OCCO)cc2)[C@@]12C(=O)Nc1ccc(C#CCCO)cc12 | 0.198 (inactive) | 0.808 | 0.195 | -4.88 (inactive) | -0.504 (inactive) | -0.804 (inactive) |
| O=C1OCCC/C=C\[C@H]2OC34C=CCN(c5ccc6ccccc6c5)C(=O)[C@H]3N(CCCO)C(=O)[C@@H]4C12 (some centres undefined) | 0.0317 (inactive) | 0.481 | 0.267 | -5.72 (inactive) | 1.41 (inactive) | 0.656 (inactive) |
| CO[C@H]1O[C@H](CO)[C@@H](OC(=O)Nc2ccc(C#N)cc2)[C@@H]2OC(=O)[C@H](Cc3cccc(Br)c3)C/C=C/C[C@@H](Cc3cccc(Br)c3)C(=O)O[C@@H]12 | 0.685 (inactive) | 0.254 | -1.47 | 1.1 (inactive) | -0.353 (inactive) | -0.388 (inactive) |

| SMILES | composite z-score [1] | composite z-score [2] | z-score [3] | z-score [4] | z-score [5] | z-score [6] |
| --- | --- | --- | --- | --- | --- | --- |
| COc1ccc(CCNC(=O)[C@@]2(Cc3ccccc3I)c3ccccc3C(=O)N(Cc3ccccc3Cl)[C@H]2c2ccc(CO)cc2)cc1 | 0.71 (inactive) | 0.765 | -1.23 | -3.36 (inactive) | 0.207 (inactive) | -0.304 (inactive) |
| C[C@]1(C(=O)NCCN2CCOCC2)c2ccccc2C(=O)N(Cc2cc(F)cc(C(F)(F)F)c2)[C@H]1c1ccc(CO)cc1 | 1.14 (inactive) | 0.826 | -0.736 | -3.91 (inactive) | -0.69 (inactive) | -0.691 (inactive) |
| COc1ccc(NC(=O)O[C@H]2[C@@H]3OC(=O)[C@H](Cc4cccc(Br)c4)C/C=C/C[C@@H](Cc4cccc(Br)c4)C(=O)O[C@H]3[C@@H](OC)O[C@@H]2CO)cc1 | 1.25 (inactive) | 0.369 | -1.6 | -1.86 (inactive) | 0.0003 (inactive) | 0.0972 (inactive) |
| C=C[C@@H](C)[C@@H](OC(=O)Nc1ccc(SC)cc1)c1ccc(OCCO)cc1 | -0.0412 (inactive) | 0.663 | -0.553 | -5.52 (inactive) | 0.129 (inactive) | 0.387 (inactive) |
| CCN(CC)c1ccc(N2CC=CC34O[C@@H]5/C=C\CCC(C)OC(=O)C5[C@H]3C(=O)N(C(C)CO)[C@@H]4C2=O)cc1 (some centres undefined) | -0.187 (inactive) | 0.56 | 0.2 | -5.38 (inactive) | -0.713 (inactive) | -0.257 (inactive) |
| CN(C)CCCCCCNC(=O)[C@@H]1C[C@@H]2C(=O)N[C@@H](CCCCN)C(=O)N2[C@@H]1c1ccc(O)cc1 | 0.802 (inactive) | 0.753 | -1.02 | -1.14 (inactive) | 0.291 (inactive) | 0.481 (inactive) |
| O=C(NCC(O)CO)[C@@]1(CCS(=O)(=O)c2ccccc2)COC(c2ccc(OCCCO)cc2)=N1 (some centres undefined) | -0.119 (inactive) | 0.696 | -0.475 | -5.1 (inactive) | -0.275 (inactive) | -0.556 (inactive) |
| CCOC(=O)C1=C[C@@H](C(C)(C)C)N(S(=O)(=O)c2ccc(C)cc2)[C@H]1c1ccccc1 | 0.19 (inactive) | 0.311 | -2.01 | -0.661 (inactive) | 0.327 (inactive) | -0.0853 (inactive) |
| Cc1ccc(N2C(=O)c3ccccc3[C@](C)(C(=O)NCc3ccccc3)[C@@H]2c2ccc(CO)cc2)nc1 | -0.353 (inactive) | -0.33 | -1.34 | -0.408 (inactive) | -0.0668 (inactive) | 0.0633 (inactive) |
| C=C(COC)/C(=C/C[C@H](OC(C)=O)c1cccc(OCCO)c1)c1cnc2ccccc2c1 | 1.46 (inactive) | 0.75 | -2.62 | -5.87 (inactive) | -0.104 (inactive) | 0.276 (inactive) |
| CCOC(=O)C[C@H]1[C@H](OC(=O)c2ccccc2-c2ccccc2)[C@@H](NC(=O)c2ccccc2)c2cc(OCCCO)ccc2N1C(=O)c1ccccc1 | -0.101 (inactive) | -0.127 | -1.39 | -4.85 (inactive) | 0.972 (inactive) | 0.528 (inactive) |
| COCCCNC(=O)[C@@]1(Sc2ccc(C)cc2)CC(=O)N(Cc2ccccc2Cl)[C@@H]1c1ccc(CO)cc1I | -0.517 (inactive) | 0.194 | 1.22 | -2.55 (inactive) | 0.234 (inactive) | 0.456 (inactive) |
| CC(CO)N1C(=O)[C@@H]2[C@H]3C(=O)OCC=C[C@H]3OC23C=CCN(c2ccc(Cl)cc2)C(=O)[C@@H]13 (some centres undefined) | -0.4 (inactive) | -0.862 | 0.599 | -3 (inactive) | -0.985 (inactive) | -0.995 (inactive) |
| COc1ccc(C(O)C2C=CC3C(=O)N(c4ccccc4)C(=O)C3N2Nc2ccccc2)cc1 (centres undefined) | 0.348 (inactive) | 0.572 | 0.913 | -3.76 (inactive) | 0.0679 (inactive) | -0.392 (inactive) |
| COCC1=C2[C@@H](CCc3ccccc3)OB(O)C[C@@H]2[C@@H]2C(=O)N(C)C(=O)[C@@H]2C1 | 0.0872 (inactive) | 0.763 | 1.22 | -7.72 (inactive) | 0.684 (inactive) | 1.24 (inactive) |
| COC(=O)C(CC#Cc1ccc2c(c1)[C@]1(C(=O)N2)[C@H](C(=O)Nc2nc3ccccc3s2)[C@H]2C(=O)O[C@H](c3ccccc3)[C@H](c3ccccc3)N2[C@@H]1c1ccc(OCCO)cc1)C(=O)OC | 3.13 (inactive) | 0.771 | -2.1 | 0.713 (inactive) | 0.0974 (inactive) | 0.531 (inactive) |
| COC(=O)C1=CC(CCCO)=CC(c2ccc(CN3CCCC3)cc2)N(Cc2cc3c(cc2Br)OCO3)C=C1C(=O)OC (centres undefined) | 2.27 (inactive) | 0.727 | -1.41 | -3.44 (inactive) | 0.119 (inactive) | 0.656 (inactive) |
